# Bioassay records as filed in PubChem.
# A selection: hits, their analogues and other compounds. The true share with any hit is near 19%.
# Giardia kill = Small Molecules that selectively kill Giardia lamblia: qHTS | Giardia lamblia trophozoite viability | activity change, % at 7.66 µM, hits read low | actives 0.15% (n = 340,000) | AID 540267, 2011; in the data active = activity change below about -80%; inconclusive = between about -30% and that limit;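 note: parasites exposed to compound for two days anaerobically before the ATP read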
#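 Compounds were tested on trophozoites seeded at 100 cells/well and held 48 hrs at 37 deg C anaerobically. An ATP-based luminescent kit measured the remaining live cells.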
# TDP1 cell noCPT = qHTS for Inhibitors of human tyrosyl-DNA phosphodiesterase 1 (TDP1): qHTS in cells in absence of CPT; actives 15% (n = 420,000); Potency, µM (top dose mostly 46.2 µM), inactives show at the highest dose activity change, negative = growth inhibition, hits mostly inhibitors; AID 686978, 2013; DT40 Tdp1-/- hTDP1 cells, no CPT, ATP luminescence, 48 h; note: potency is the fitted concentration of half-maximal effect; nearly all actives have a fitted effect of over 55% in size
#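 Growth kinetics read by CellTiter-Glo luminescence after ≥48 hr at 37 °C. Cells: DT40 Tdp1-/- stably carrying human TDP1, 400 per well, compound exposure in the absence of CPT (DMSO vehicle).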
# TDP1 block = qHTS Assay for Inhibitors of Tyrosyl-DNA Phosphodiesterase (TDP1); Potency, µM (titrated, usually from 130 µM), inactives show at the top dose activity change, negative = inhibition, hits mostly inhibitors; recombinant TDP1, AlphaScreen DNA substrate cleavage; Tyrosyl-DNA phosphodiesterase 1 (Homo sapiens), Q9NUW8; actives 0.28% (n = 350,000); AID 485290, 2010; note: potency is the fitted concentration of half-maximal effect; nearly all actives have a fitted effect of over 40% in size
# Target sequence (Q9NUW8 whole entry, looked up): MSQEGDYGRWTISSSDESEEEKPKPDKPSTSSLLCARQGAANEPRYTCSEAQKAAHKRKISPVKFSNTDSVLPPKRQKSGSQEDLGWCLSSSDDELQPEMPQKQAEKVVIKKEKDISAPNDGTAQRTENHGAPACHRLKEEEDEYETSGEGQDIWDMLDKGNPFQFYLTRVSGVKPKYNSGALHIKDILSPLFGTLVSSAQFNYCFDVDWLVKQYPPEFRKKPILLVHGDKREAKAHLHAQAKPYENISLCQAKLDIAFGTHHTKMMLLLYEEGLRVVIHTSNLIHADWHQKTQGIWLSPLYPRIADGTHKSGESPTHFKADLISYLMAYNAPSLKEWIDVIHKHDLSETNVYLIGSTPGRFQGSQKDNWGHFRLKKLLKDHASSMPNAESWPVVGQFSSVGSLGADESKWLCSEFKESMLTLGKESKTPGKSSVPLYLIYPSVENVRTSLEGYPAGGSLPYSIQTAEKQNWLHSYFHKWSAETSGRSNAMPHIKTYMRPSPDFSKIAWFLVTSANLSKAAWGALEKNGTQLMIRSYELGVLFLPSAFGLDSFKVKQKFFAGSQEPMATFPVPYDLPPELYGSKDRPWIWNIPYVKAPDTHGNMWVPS
#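 Here, a 5' biotin and 3' phosphotyrosine-FITC DNA oligonucleotide reports Tdp1 activity: intact substrate bridges AlphaScreen beads, while cleavage leaves a 3' phosphate and drops signal. All incubations at room temperature.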
# DT40 TDP1 CPT = qHTS for Inhibitors of human tyrosyl-DNA phosphodiesterase 1 (TDP1): qHTS in cells in presence of CPT | chicken DT40 Tdp1-/-;hTDP1 cells + 20 nM CPT, ATP luminescence, 48 h | Potency, µM (series often up to 46.2 µM), without a hit: top-dose activity change, negative = growth inhibition, most hits filed as inhibitors | actives 12% (n = 420,000) | AID 686979, 2013; note: potency is the fitted concentration of half-maximal effect; nearly all actives have a fitted effect of over 55% in size
#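 Cell growth measured by CellTiter-Glo luminescence after a minimum 48 h, 37 C compound exposure with 20 nM CPT in Tdp1-knockout DT40 cells stably expressing hTDP1, seeded 400/well; qHTS titration format.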
# IL1B secr inh = qHTS for Inhibitors of Inflammasome Signaling: IL-1-beta AlphaLISA Primary Screen. actives 4.7% (n = 360,000). THP-1 LPS/ATP IL-1B secretion, AlphaLISA, 16 h; hits give low values. activity change, % at 57.5 µM; in the data active = activity change below about -50%; inconclusive = mostly about -30% to -49%
#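 Secreted IL-1B measured by AlphaLISA bead assay after 16 h compound exposure of THP-1 cells; compounds (final up to 57.5 uM) added 1 h before LPS (250 ng/mL) and ATP (1.25 mM) stimulation; lower signal means less secretion.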
# ELG1 DNA repair = qHTS screen for small molecules that inhibit ELG1-dependent DNA repair in human embryonic kidney (HEK293T) cells expressing luciferase-tagged ELG1. HEK293T ELG1-luciferase reporter, luminescence, 16 h; DNA damage induced by 5-fluorouridine. actives 2.3% (n = 330,000). Potency, µM (top dose mostly 46.1 µM), inactives show at the top dose activity change, negative = inhibition, hits mostly inhibitors; note: potency is the fitted concentration of half-maximal effect; nearly all actives have a fitted effect of over 55% in size
#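 DMSO vehicle served as the neutral condition. Each well held 2,000 cells given 5-fluorouridine plus compound; after 16 hr at 37 °C/5% CO2, ONE-Glo was added and luciferase measured 30 min later.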
# Starred values were filed as active, the others as inactive; ? = inconclusive; · = not tested or not shown; [ ] = remark or other dose. Unless noted, calls come from the whole dose curve; as a rule, active = well fitted curve in the direction sought with a large enough effect; inconclusive = small, poorly fitted or top-dose-only effect, or another doubt; inactive = no such curve, though single readings can be large; an effect the other way counts as inactive or inconclusive. % is set by controls: 0 for no effect and ±100 for the full control effect.
SMILES,Giardia kill,TDP1 cell noCPT,TDP1 block,DT40 TDP1 CPT,IL1B secr inh,ELG1 DNA repair
Oc1ccccc1C1=Nc2nc3ccccc3n2C(c2ccccc2)C1 (stereo unspecified),-8,18µM*,12%,21µM*,-9,?
COc1ccc(C)cc1S(=O)(=O)N(CC(=O)Nc1cccc([N+](=O)[O-])c1)c1ccc(C)c(C)c1,1,?,4%,16µM*,-3,-14%
COc1ccccc1C1C(C(N)=O)=C(C)Nc2nc(SCc3ccccc3F)nn21 (stereo unspecified),·,-16%,3%,?,·,·
Cc1cc(C)cc(Cn2c3ccc(NC(=O)NCc4ccccc4)cc3c(=O)n2C)c1,·,?,·,?,-20,·
N#CC(C#N)=C1C=CC=CN1/C(=C\c1ccco1)C(=O)c1ccc(Cl)cc1,2,0.92µM*,4%,0.58µM*,-101*,?
Cc1ccccc1-c1nc(CNC(=O)NC2CCCCC2)c(C)o1,·,-26%,-1%,-20%,·,·
COc1ccccc1CNC(=O)c1cccc(-c2ccccc2OC)n1,·,·,12%,·,·,·
CC1CCN(S(=O)(=O)c2ccc3c(c2)c(=O)c(C(=O)NCCc2ccccc2)cn3C)CC1,·,?,0%,-12%,·,·
O=C(NCc1ccc(F)cc1)C1CCN(c2cnccn2)CC1,9,?,0%,18µM*,21,13%
Cc1ccc(Sc2ccc(NC(=O)CCl)cc2)c(C)c1,-20,18µM*,-3%,15µM*,-67*,?
CC(C)(C)c1ccc(S(=O)(=O)NCCN2CCOCC2)cc1,·,-24%,·,-21%,0,·
COc1cccc(-c2nn3c(=O)cc(CN4CCN(S(=O)(=O)c5ccc(C)cc5)CC4)nc3s2)c1,·,-3%,5%,-1%,·,·
COc1ccc(CSC(=N)N)cc1[N+](=O)[O-],4,23µM*,2%,23µM*,-60*,?
COc1cc2nc(N3CCCN(C)CC3)nc(N3CCN(C)CC3)c2cc1OC,·,16µM*,·,14µM*,·,·
O=C(O)c1c(-n2cccc2)sc2c1CCCC2,-9,-18%,0%,12%,0,?
O=C(O)c1ccc(NC2(C(=O)O)CCCC2)cc1,8,1%,·,-6%,-6,·
COc1cccc(NC(=O)c2ccnc(N3CCC(C(=O)NCc4ccccc4OC)CC3)c2)c1,1,-23%,3%,?,-11,-1%
Cc1ccc(-n2ncc3c(Nc4cccc(Cl)c4)ncnc32)c(C)c1,·,?,3%,?,·,·
CCO[C@H]1OC(C(=O)Nc2ccccc2)=C[C@@H](c2ccc(C(F)(F)F)cc2)[C@@H]1CCCO,0,15µM*,5%,15µM*,-55*,3%
Cc1cc(C)cc(NC(=O)C(=O)NCC(c2cccnc2)N2CCOCC2)c1 (stereo unspecified),·,-25%,4%,-1%,·,·
Cc1ccc(-c2onc(C)c2C)cc1S(=O)(=O)Nc1cccc(Cl)c1C,·,?,3%,?,·,·
O=C(O)c1ccc(Nc2nc3c(s2)CCCC3)cc1,-1,-9%,0%,14%,15,?
Cc1ccccc1-n1c(=O)n(Cc2ccccc2)c(=O)c2[nH]cnc21,-17,-5%,0%,0%,22,-1%
CCOc1ccc(Nc2nc3cc(S(=O)(=O)N(CC)CC)ccc3o2)cc1,5,7.3µM*,1%,5.8µM*,43,?
O=C(CCOc1ccccc1)N(Cc1cccnc1)c1nc2c(Cl)cccc2s1,·,2.1µM*,-8%,1.3µM*,·,·
SMILES,Giardia kill,TDP1 cell noCPT,TDP1 block,DT40 TDP1 CPT,IL1B secr inh,ELG1 DNA repair
CC(C)OCCCn1c(SCC(N)=O)nc2c(sc3ccccc32)c1=O,·,?,2%,21µM*,·,·
CCOCC(=O)Nc1c(C(=O)Nc2ccc3c(c2)OCCO3)oc2ccccc12,62,8.2µM*,5%,?,0,?
CSc1ccc(CCNC(=O)C2=C(C)C(=O)OC23CCCCC3)cc1,·,-21%,1%,-5%,·,·
CC(=O)Nc1cncc(-c2ccccc2F)n1,·,-17%,·,-14%,7,·
CCC1Oc2ccccc2N(CC(=O)N2CC(C)CC(C)C2)C1=O (stereo unspecified),·,?,·,-21%,-21,·
COC(=O)CC1Oc2ccc(Cl)cc2-n2cc(-c3ccc(F)cc3)nc21 (stereo unspecified),·,-18%,-1%,-14%,·,·
CCCCCCCCNCCS(=O)(=O)NC1CCCCC1,-3,?,·,?,-70*,·
O=c1c2c(n3cnnc3n1C1CCCCC1)-c1ccccc1CC21CCCCC1,3,26µM*,2%,21µM*,16,-1%
O=C(Cc1ccccc1F)NC1CCCN(Cc2ccc(Cl)cc2)C1 (stereo unspecified),-8,-16%,·,-24%,?,4%
CCCc1ccc(C2C3=C(CC(C)(C)CC3=O)NC3=C2C(=O)c2ccccc23)cc1 (stereo unspecified),-12,16µM*,8%,21µM*,?,-11%
O=[N+]([O-])c1ccccc1S(=O)(=O)Oc1ccccc1/C=N/n1cnnc1,?,16µM*,0%,?,20,-8%
O=c1c2c3c(sc2ncn1/N=C/c1ccc([N+](=O)[O-])o1)CCCC3,7,2.3µM*,3%,2.6µM*,-89*,-2%
Cc1ccc(SCC(Cc2ccccc2)N2CCN(C)CCC2=O)cc1 (stereo unspecified),-28,·,10%,·,·,·
O=C(NC1CC(=O)N(c2cccc(F)c2)C1)C(=O)c1c[nH]c2ccccc12 (stereo unspecified),-13,-19%,·,-16%,1,?
CCOC(=O)c1cc(-c2ccccc2)n(CC(=O)Nc2ccc(OC)cc2)c1C,4,?,-1%,-29%,-9,-2%
O=C(COC(=O)C1CC1)Nc1nc(-c2ccc(F)c(F)c2)cs1,4,10µM*,-12%[0.505 µM],21µM*,-29,?
COc1ccc2c(c1)[C@H]1[C@H](CO2)[C@H](c2ccccc2)[C@]2(C)C(=O)N(Cc3ccc(C)cc3)CC(=O)N12,-12,?,3%,15µM*,-56*,18µM*
